For 94 sequences, binding signal results are on record in PMC6212790, “How bacterial xenogeneic silencer rok distinguishes foreign from self DNA in its resident genome”.

The full ranking holds about 33,000 sequences; the median of “e-score” is about -0.038, and the highest 2% start at about 0.33. The full list was thinned out, with the highest values kept by preference.

The test has as its target T1, GST-Rok-C97-191 (Bacillus subtilis subsp. subtilis str. …, UniProt O34857 97-191).
T1 sequence: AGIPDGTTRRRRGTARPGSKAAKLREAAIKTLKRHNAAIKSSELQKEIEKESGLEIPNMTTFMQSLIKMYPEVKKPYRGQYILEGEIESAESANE
Put plainly: protein binding microarray; Rok is a gene silencer of Bacillus subtilis; high values mean tight binding. The following applies: protein: recombinant; tags: GST (pTH5325, pDEST15-Magic modified); dsDNA, one strand shown. The method, boiled down: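 Every oligonucleotide joins a 25-mer constant primer to a 35-mer variable part drawn from a de Bruijn sequence of order 10, so each non-palindromic 8-mer appears at least 32 times and each palindromic 8-mer 16 times. The preference for every 8-mer is reported as a unitless, rank-based enrichment score (E-score). This score spans 0.5 for the most favored 8-mer to −0.5 for the most disfavored.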
Take TGGAGCCA: the binding signal was -0.182 E-score.
Consider GTCTACAA, for which the binding signal came to -0.0759 E-score.
As for AGCTACGA, the figure is 0.191 E-score; as for GCTAACCA, -0.102 E-score.
For the sequence GGACGGAA, the binding signal turned out to be -0.113 E-score.
TAAAAATA: the binding signal stood at 0.351 E-score.
On to AAAAGGGC, for which the binding signal was found to be -0.186 E-score.
AGATTCGA: the binding signal is 0.104 E-score.
As for CAAACTAA, the figure is 0.374 E-score; as for ATGTACCA, 0.335 E-score; as for CATCTATC, 0.201 E-score.
Take CTCTATAC: the binding signal stood at 0.143 E-score.
As for AGTAGAAG, the binding signal was 0.276 E-score.
CGTAAGTA: the binding signal came out at 0.16 E-score.
For the sequence AGTAGCTG, the binding signal is 0.233 E-score.
As for GAAGGCTA, the binding signal came to -0.0559 E-score.
With GTAGATAA, the binding signal amounted to 0.397 E-score.
With TACTACAA, the binding signal worked out at 0.303 E-score.
As for GGTATACA, the figure is 0.15 E-score; as for AAATTTGT, 0.33 E-score; as for GTACAAAC, 0.304 E-score.
For CCTATGTA the value was 0.302 E-score.
As to AATACTCT, the binding signal is 0.131 E-score.
Take TCGATCAA: the binding signal was 0.27 E-score.
In the case of GATCTAAC, the binding signal is 0.0254 E-score.
In the case of GGCGAAGA, the binding signal is -0.0389 E-score.
In the case of GAGTAAAA, the binding signal was 0.269 E-score.
For GGATGAAC the value was 0.0137 E-score.
Consider AACTGCTA, for which the binding signal turned out to be 0.0364 E-score.
As to GGTAAATA, the binding signal was determined as 0.318 E-score.
As for ACTTGTTC, the figure is 0.195 E-score; as for AGTAGTAC, 0.356 E-score; as for CGTAGAAA, 0.338 E-score.
As to AACGTGGC, the binding signal was -0.0901 E-score.
Take AATTCGAT: the binding signal was 0.215 E-score.
For TCAGCCCA the value was -0.191 E-score; for ATTGACCG, -0.00184 E-score; for CACTTGTA, 0.238 E-score.
Take CGGCGGTA: the binding signal came to 0.123 E-score.
With AAATAGAA, the binding signal was determined as 0.36 E-score.
As for ATCTACTG, the figure is 0.423 E-score.
For the sequence ACAAACTC, the binding signal came to 0.00994 E-score.
With ATAATACG, the binding signal was found to be 0.344 E-score.
For the sequence CTATAAAA, the binding signal is 0.229 E-score.
For AGTAATTC the value was 0.273 E-score; for GTGTACTA, 0.16 E-score.
Take AGAGATAC: the binding signal is 0.166 E-score.
Regarding AGTGCACT, the binding signal was 0.024 E-score.
Take CCTATCTA: the binding signal came to 0.319 E-score.
In the case of AACACAAA, the binding signal was 0.135 E-score.
AGTAAAAT: the binding signal worked out at 0.329 E-score.
Consider ACCGCTAA, for which the binding signal is 0.13 E-score.
For ACATATAG, the binding signal amounted to 0.206 E-score.
For the sequence AAATATAC, the binding signal came out at 0.401 E-score.
For CTATTATA, the binding signal turned out to be 0.329 E-score.
In the case of GAGTGTAA, the binding signal came to 0.0764 E-score.
As for ATTTTACC, the figure is 0.322 E-score; as for CCAACCTA, -0.0204 E-score.
As for CTTTTTTA, the binding signal was -0.151 E-score.
With ACTATGTA, the binding signal was found to be 0.356 E-score.
For the sequence ATTACCTA, the binding signal was determined as 0.337 E-score.
CTACTAAC: the binding signal amounted to 0.223 E-score.
Consider AACTACTT, for which the binding signal amounted to 0.392 E-score.
ACTAAATG: the binding signal is 0.226 E-score.
As for TAATATTA, the binding signal was 0.287 E-score.
As for GTGCTATA, the figure is 0.202 E-score; as for CTATAATA, 0.34 E-score.
As for ACATTCCC, the figure is -0.0621 E-score; as for CTTGTATA, 0.18 E-score.
Turning to GATAGCAA, the binding signal was 0.137 E-score.
As for AATCTAGT, the figure is 0.282 E-score; as for GAGTTTAA, 0.0511 E-score.
In the case of GGTATAGA, the binding signal was 0.221 E-score.
As for CCGTTCTA, the binding signal is 0.108 E-score.
For the sequence AGTAGTAG, the binding signal amounted to 0.385 E-score.
For GTTAGCGA the value was 0.0595 E-score; for GGTAGTCA, 0.192 E-score.
As for CCATATTA, the binding signal was 0.121 E-score.
As to ATAATTAC, the binding signal turned out to be 0.332 E-score.
With AAGTAGGA, the binding signal turned out to be 0.0873 E-score.
With CAATATAC, the binding signal was 0.243 E-score.
For CTAGTAGC, the binding signal is 0.251 E-score.
As for TATATGGA, the figure is 0.343 E-score; as for AGAAGAAA, 0.00841 E-score.
For CTAAACTC the value was 0.0554 E-score; for GATTGTAA, 0.0411 E-score; for ACATAGAG, -0.0925 E-score.
As to GTACCTAC, the binding signal was 0.349 E-score.
Take AGTAAATC: the binding signal is 0.215 E-score.
As for GAACAGTA, the binding signal turned out to be 0.179 E-score.
As for ATTAGTTG, the figure is 0.118 E-score; as for AACGTGGA, 0.103 E-score.
ATTTTTCG: the binding signal turned out to be 0.181 E-score.
As for GATAGTCA, the figure is 0.000914 E-score.
